HEK293 tox – HEK 293 cell cytotoxicity; 94,000 tested, 6.6% active; HEK 293 viability, ATP luminescence (CellTiter-Glo), 48-72 h; AID 1345083; Potency, µM (series often up to 115 µM), for inactives: at the highest dose activity change, negative = cytotoxicity, usual class: inhibitors; further: nearly all actives have a fitted effect of over 60% in size
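ATP-coupled CellTiter-Glo luminescence served as viability read-out, recorded 10 min after reagent addition at room temperature. HEK 293 cells, 250 cells/well, had been incubated with pintool-transferred compound for 48 or 72 hr at 37 degree Celsius.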
GPT2 inhibitor – blocks human glutamate pyruvate transaminase 2. Q8TD30. Recombinant GPT2, coupled pyruvate oxidase/HRP Amplex Red fluorescence. Potency, µM (doses to about 57.7 µM), inactives show at the highest dose activity change, negative = inhibition, hits mostly inhibitors. 100,000 tested, 0.25% active; further: nearly all actives have a fitted effect of over 60% in size
Target sequence (Q8TD30 whole entry, looked up): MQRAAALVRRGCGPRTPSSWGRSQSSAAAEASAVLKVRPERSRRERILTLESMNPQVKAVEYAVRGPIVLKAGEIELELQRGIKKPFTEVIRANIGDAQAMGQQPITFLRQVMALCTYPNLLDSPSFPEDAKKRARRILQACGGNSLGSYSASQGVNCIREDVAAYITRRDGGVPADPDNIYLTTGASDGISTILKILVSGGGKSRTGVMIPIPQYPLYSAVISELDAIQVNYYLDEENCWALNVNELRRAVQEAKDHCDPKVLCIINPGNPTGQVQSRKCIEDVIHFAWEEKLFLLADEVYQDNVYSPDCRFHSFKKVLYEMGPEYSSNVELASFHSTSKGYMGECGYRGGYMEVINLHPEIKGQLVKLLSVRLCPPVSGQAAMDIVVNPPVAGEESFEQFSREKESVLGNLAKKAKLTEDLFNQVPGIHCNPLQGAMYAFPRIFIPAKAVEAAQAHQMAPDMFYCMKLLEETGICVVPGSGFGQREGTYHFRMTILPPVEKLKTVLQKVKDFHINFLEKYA
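Recombinant GPT2 (10ng/uL) with 250uM a-KG and 2mM L-alanine, 30 min at room temperature, in HEPES pH 7.5 buffer. Pyruvate detected by pyruvate oxidase/HRP/Amplex Red fluorescence after 30 min in the dark; AOA (50uM) as positive control.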
NIH3T3 tox – cytotoxic compounds in NIH 3T3 cells | NIH 3T3 viability, CellTiter-Glo ATP luminescence, 48-72 h | 94,000 tested, 4.3% active | Potency, µM (doses to about 96.7 µM), for inactives: at the top dose activity change, negative = cytotoxicity, hits mostly inhibitors; further: nearly all actives have a fitted effect of over 55% in size
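Cells were seeded at 400 per well, treated with pin-transferred compound, and kept 48 or 72 hr at 37 °C before CellTiter-Glo addition and luminescence imaging of cellular ATP.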
Luciferase inh – inhibitors of firefly (Photinus pyralis) luciferase; AID 1347043; 76,000 tested, 2.5% active; purified P. pyralis luciferase, luminescence, biochemical; Potency, µM (highest dose often 115 µM), most hits filed as inhibitors; P08659; further: nearly all actives have a fitted effect of over 65% in size
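Inhibitors were tested against purified firefly luciferase in a biochemical, low-substrate format (both substrates at 10uM) and luminescence measured with a CCD imager.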
NPR1 antag – antagonists of human natriuretic peptide receptor Npr1 | P16066 | HEK293 hNpr1 GloSensor cGMP, ANP-stimulated luminescence | Potency, µM (top dose mostly 46.3 µM), for inactives: at the highest dose activity change, negative = inhibition, most hits filed as inhibitors | 76,000 tested, 1.6% active; calls by dose curve; further: nearly all actives have a fitted effect of over 60% in size
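HEK293 cells stably expressing human Npr1 and cGMP GloSensor pGS-40F, loaded 2 h with 2% GloSensor reagent, given compound 30 min at room temperature. Luminescence read before and 20 min after 0.1 nM hNppA.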
Starred values were filed as active, the others as inactive; [ ] = dose if it differs, or a comment. An excerpt weighted towards active compounds, which were near 10% of everything screened. Unless noted, the call rests on the fitted dose curve; in most records, active means well fitted curve in the direction sought with a large enough effect; inconclusive means small, poorly fitted or top-dose-only effect, or another doubt; inactive means no such curve, though single readings can be large; an effect the other way counts as inactive or inconclusive. On the % scale 0 is the no-effect control and ±100 the full control effect; potency means the concentration at half of the fitted maximal effect.

For Cn1nc(C2CCCC2)cc1[C@H]1CN2CC[C@H]1C[C@@H]2CNS(=O)(=O)c1ccccc1 the results were HEK293 tox 100µM*, GPT2 inhibitor -6%[88.5 µM], NIH3T3 tox 112µM*, Luciferase inh inactive and NPR1 antag 0%[70.6 µM].
`C=C[C@H]1CN2CC[C@H]1C[C@@H]2CNS(=O)(=O)c1ccc2ccccc2c1` gave HEK293 tox 112µM*, GPT2 inhibitor 1%[88.5 µM], NIH3T3 tox inconclusive, Luciferase inh inactive and NPR1 antag 1%[70.6 µM].
Screening CN1CCN(C(=O)Cc2c[nH]c3ncc(-c4cccc(OC(F)(F)F)c4)cc23)CC1 returned HEK293 tox inconclusive, GPT2 inhibitor inconclusive, NIH3T3 tox 79µM*, Luciferase inh inactive and NPR1 antag -1%[70.6 µM].
For Cc1nc(-c2ccco2)cc([C@H]2CN3CC[C@H]2C[C@@H]3CNCC2CCCCC2)n1 the results were HEK293 tox 112µM*, GPT2 inhibitor -25%[88.5 µM], NIH3T3 tox 89µM*, Luciferase inh inactive and NPR1 antag -21%[70.6 µM].
Screening O=C(NCc1ccccc1)[C@H]1CN2CC[C@H]1C[C@@H]2Cn1cc(-c2ccccn2)nn1 returned HEK293 tox -22%[172 µM], GPT2 inhibitor inactive, NIH3T3 tox -13%[174 µM], Luciferase inh inactive and NPR1 antag 4%[70.6 µM].
Screening CCC(CC)c1cc([C@H]2CN3CC[C@H]2C[C@@H]3CNC(=O)c2cccs2)nc(-c2ccncc2)n1 returned HEK293 tox inconclusive, GPT2 inhibitor -13%, NIH3T3 tox 22µM*, Luciferase inh inactive and NPR1 antag inconclusive.
`COc1ccc(CCNCc2ccc(OC)c3ccccc23)cc1` gave GPT2 inhibitor inactive.
For CC(C)=CCC[C@]1(C)C=Cc2c(O)c3c(c(CC=C(C)C)c2O1)O[C@]12C(=C[C@@H]4CC1C(C)(C)O[C@@]2(C/C=C(/C)C(=O)O)C4=O)C3=O the results were GPT2 inhibitor inactive.
`COc1ccc(C(=O)N2CC3(CCN(C)CC3)c3cc(OC)c(OCc4ccccc4)cc32)cn1` gave HEK293 tox 79µM*, GPT2 inhibitor -6%, NIH3T3 tox inconclusive, Luciferase inh inactive and NPR1 antag 5%.
Cc1nc(-c2ccccc2Br)cc([C@H]2CN3CC[C@H]2C[C@@H]3CNC(=O)c2cccs2)n1 was read as HEK293 tox 79µM*, GPT2 inhibitor inactive, NIH3T3 tox inconclusive, Luciferase inh inactive and NPR1 antag -7%.
For O=C1NCCCCCCN(Cc2ccncc2)[C@@H]2CN(C(=O)COc3ccc(F)cc3)CC[C@@H]12 the results were HEK293 tox -5%, GPT2 inhibitor inactive, NIH3T3 tox 35µM*, Luciferase inh inactive and NPR1 antag 7%.
For Cn1nc(-c2cccs2)cc1[C@H]1CN2CC[C@H]1C[C@@H]2COC(=O)Nc1ccccc1 the results were HEK293 tox 45µM*, GPT2 inhibitor inactive, NIH3T3 tox 35µM*, Luciferase inh inactive and NPR1 antag -16%[70.6 µM].
`COc1cc2c(cc1Oc1ccccc1)NC(=O)C21CCN(CC2CC2)CC1` gave HEK293 tox inconclusive, GPT2 inhibitor -12%[88.5 µM], NIH3T3 tox 45µM*, Luciferase inh inactive and NPR1 antag -2%[70.6 µM].
Screening COc1cc2c(cc1OCc1ccccc1)N(C(=O)c1cc3ccccc3n1C)CC21CCN(C)CC1 returned HEK293 tox 25µM*, GPT2 inhibitor inactive, NIH3T3 tox 13µM*, Luciferase inh inactive and NPR1 antag -2%.
Screening COc1ccc(-c2cc([C@H]3CN4CC[C@H]3C[C@@H]4CNS(=O)(=O)c3cccs3)n(C)n2)cc1OC returned HEK293 tox inconclusive, GPT2 inhibitor 2%, NIH3T3 tox inconclusive, Luciferase inh inactive and NPR1 antag 0%.
For CCC(C)(O)C1(C(=O)O)COC(=O)C1 (stereo not given) the results were GPT2 inhibitor inactive.
`COc1ccc(-c2cc([C@H]3CN4CC[C@H]3C[C@@H]4CNC(C)=O)n(C)n2)cc1` gave HEK293 tox -3%[172 µM], GPT2 inhibitor 1%[88.5 µM], NIH3T3 tox inconclusive, Luciferase inh inactive and NPR1 antag 6%[70.6 µM].
`Cc1nc(-c2ccc(N(C)C)cc2)cc([C@H]2CN3CC[C@H]2C[C@@H]3CNCc2cccc(C#N)c2)n1` gave HEK293 tox 25µM*, GPT2 inhibitor inactive, NIH3T3 tox 28µM*, Luciferase inh inconclusive and NPR1 antag -21%.
Screening c1cc(-c2nnc(C3CNCC34CCOCC4)o2)ccn1 (stereo not given) returned HEK293 tox inactive, GPT2 inhibitor 1%, NIH3T3 tox -11%, Luciferase inh inactive and NPR1 antag 4%.
For Cc1ccc(-n2cccc2CC(=O)N2CCN(C3CCN(C)CC3)CC2)cc1 the results were HEK293 tox -25%, GPT2 inhibitor 4%, NIH3T3 tox -17%, Luciferase inh inactive and NPR1 antag 0%.
Cc1nc(-c2cccs2)cc([C@H]2CN3CC[C@H]2C[C@@H]3CNC(=O)c2ccc3c(c2)OCO3)n1 was read as HEK293 tox inconclusive, GPT2 inhibitor -1%, NIH3T3 tox 40µM*, Luciferase inh inactive and NPR1 antag -7%.
`CN(C)C1CNC1` gave HEK293 tox inactive, GPT2 inhibitor -27%[192 µM] and NIH3T3 tox inactive.
For N#Cc1ccc(CN2CCC3(CC2)C(=O)Nc2ccccc23)cc1 the results were HEK293 tox inconclusive, GPT2 inhibitor -2% and NIH3T3 tox inconclusive.
Cc1nc(-c2ccccc2)cc([C@H]2CN3CC[C@H]2C[C@@H]3CNC(=O)c2cccs2)n1 was read as HEK293 tox 71µM*, GPT2 inhibitor -1%[88.5 µM], NIH3T3 tox inconclusive, Luciferase inh inactive and NPR1 antag -3%[70.6 µM].
Screening Cc1nc(-c2ccccc2)cc([C@H]2CN3CC[C@H]2C[C@@H]3CNC(=O)N2CCOCC2)n1 returned HEK293 tox inconclusive, GPT2 inhibitor 0%[88.5 µM], NIH3T3 tox 89µM*, Luciferase inh inactive and NPR1 antag 5%[70.6 µM].
For C[C@H]1CN(CC[C@H](O)C2CCCCC2)CC[C@@]1(C)c1cccc(O)c1 the results were GPT2 inhibitor inactive.
COc1cc2c(cc1OCC1CC1)NC(=O)C21CCN(C(=O)CCc2cccnc2)CC1 was read as HEK293 tox -16%[172 µM], GPT2 inhibitor -12%[88.5 µM], NIH3T3 tox inconclusive, Luciferase inh inactive and NPR1 antag -3%[70.6 µM].
Screening Cc1nc(-c2cccs2)cc([C@H]2CN3CC[C@H]2C[C@@H]3CNC(=O)Nc2cccc(C(F)(F)F)c2)n1 returned HEK293 tox 25µM*, GPT2 inhibitor inactive, NIH3T3 tox 25µM*, Luciferase inh inactive and NPR1 antag 4%.
